Several values for one entry are separate records, joined by “and”; a condition that tells them apart may be missing. Equal entries are not always repeated. Some compounds were tested as several samples or in several runs, with calls that do not always agree. Activity calls are given as the source filed them. How the source made its calls: active means hit-call score of the fitted dose curve at least 0.9, where 1 is the maximum; inactive means score below 0.9.

The nature of this assay: CCTE_Shafer_MEA_acute_per_burst_spike_number_mean: CCTE's Neural Acute Assay for Average Number of Spikes Per Burst, Shafer Lab (AID 2284015).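 Further: hits are decreases in mean spikes per burst versus baseline.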 The method, then: CCTE_Shafer_MEA_acute assay is conducted using Axion Biosystems 48 well microelectrode array (MEA) plates and Maestro recording system. Each well of the MEA plate contains a grid of 16 microelectrodes embedded in the culture surface. Electrically active cells, such as neurons, can be cultured over the electrodes, and electrical activity in these cells can be recorded extracellularly. The spontaneous firing of neurons is captured from each electrode on a microsecond timescale providing both temporally and spatially precise data. […] The CCTE_Shafer_MEA_acute assay uses primary cultures of rat cortical neurons. As these cultures mature over time, neural networks develop functional activity and form cohesive networks in which electrical activity can be highly coordinated. Baseline 40-minute recordings are made on days post-plating 13 or 15, followed by a secondary 40-minute recording after chemical exposure.CCTE_Shafer_MEA_acute_per_burst_spike_number_mean is a component of the CCTE_Shafer_MEA_acute assay. It measures the average number of spikes (action potential firings) in a single-electrode burst (temporally-clustered group of spikes) during a recording in a microelectrode array (MEA) using Axion Biosystems Maestro 768 channel amplifier with the AxIS adaptive spike detector. The recordings before and after chemical treatment are used to calculate a percent change in the mean number of spikes per burst in each well.Data from the assay component CCTE_Shafer_MEA_acute_per_burst_spike_number_mean was analyzed into 1 assay endpoint. This assay endpoint, CCTE_Shafer_MEA_acute_per_burst_spike_number_mean, was analyzed in the negative analysis fitting direction relative to DMSO as the negative control and baseline of activity. Using a type of functional reporter, gain or loss-of-signal activity can be used to understand electrical activity.
Spontaneous activity in the cortical cultures was recorded using an Axion Biosystems Maestro 768 channel amplifier and Axion Integrated Studios (AxIS) v1.8 (or later) software. The amplifier recorded from all channels simultaneously (gain = 1200 x; sampling rate = 12.5 kHz/channel): raw signals were filtered with a Butterworth band-pass filter (300-5000 Hz), which filters out slower local field potentials leaving only fast potentials, i.e., "spikes", arising from extracellular currents associated with action potentials (Pine 2006; Wheeler and Nam 2011). On-line spike detection of filtered signals was conducted with the AxIS adaptive spike detector, using a threshold of 8x the root mean squared (rms) noise on each channel. Any electrodes with rms noise levels greater than 5 uV were grounded (e.g., no data were recorded). Once grounded, an electrode was grounded for the duration of the experiment. All recordings were conducted at 37 C. Wells were deemed usable if on the day of the exposure >/= 10 electrodes were active (defined as >/= 5 spikes/min). On DIV 13 or 15, a minimum of three wells from one cortical culture preparation were treated with each compound (0.03-40 uM). Prior to recording baseline activity, each mwMEA plate was placed in the Maestro at 37 C and allowed to sit for 20 min while firing rates stabilized. Baseline activity (40 min) was recorded before the addition of each compound. An additional 40 min of spontaneous activity was recorded in the presence of each compound. Changes in network parameters relative to baseline were assessed following compound treatment.
With `CCc1cnc(C2=NC(C)(C(C)C)C(=O)N2)c(C(=O)O)c1` (stereo unspecified), the result was inactive.
Still for that read-out and setting: with `CC(C)=CC1C(C(=O)OCN2C(=O)C3=C(CCCC3)C2=O)C1(C)C` (stereo unspecified) the entry was “inactive”; with `Nc1c(Cl)cc([N+](=O)[O-])cc1Cl`, “inactive”.
The same measure, in the same setting: with `N#CSCSC#N` the entry was “inactive”.
Still for that read-out and setting: with `CCc1cccc(C)c1N(C(=O)CCl)C(C)COC` (stereo unspecified) the entry was “inactive”.
With `COP(=O)(NC(C)=O)SC` (stereo unspecified), the concentration at half-maximal activity (AC50) was 0.124 µM (active) and the compound was called inactive.
With `O=[N+]([O-])c1cc(C(F)(F)F)c(Cl)c([N+](=O)[O-])c1Nc1ncc(C(F)(F)F)cc1Cl`, the AC50 was 0.468 µM (active).
Same read-out and setting: with `C[Si](Cn1cncn1)(c1ccc(F)cc1)c1ccc(F)cc1` the figure was 7.68 µM (active); with `CON=C(C(=O)OC)c1ccccc1CON=C(C)c1cccc(C(F)(F)F)c1`, 0.767 µM (active).
Same read-out and setting: with `CC[C@H](C)[C@H]1O[C@]2(C=C[C@@H]1C)C[C@@H]1C[C@@H](C/C=C(\C)[C@@H](O[C@H]3C[C@H](OC)[C@@H](O[C@H]4C[C@H](OC)[C@@H](NC)[C@H](C)O4)[C@H](C)O3)[C@@H](C)/C=C/C=C3\CO[C@@H]4[C@H](O)C(C)=C[C@@H](C(=O)O1)[C@]34O)O2` the figure was 26.5 nM (active) and 1.5 µM (active).
Regarding `C#CCC1=C(C)C(OC(=O)C2C(C=C(C)C)C2(C)C)CC1=O` (stereo unspecified), the call was inactive.
With `CCOC(=O)CC(SP(=O)(OC)OC)C(=O)OCC` (stereo unspecified), the compound was classed as inactive.
On the same count and under the same terms, with `CC1=NNC(=O)N(/N=C/c2cccnc2)C1` the entry was “inactive”.
As for `CSC1=N[C@@](C)(c2ccccc2)C(=O)N1Nc1ccccc1`, the half-maximal activity concentration (AC50) is 27.1 µM (active) and the result was inactive.
As to `COc1cc(OC)nc(Sc2cccc(Cl)c2C(=O)O)n1`, the compound was classed as inactive.
Turning to `CC(C)N(C(=O)SCC(Cl)=C(Cl)Cl)C(C)C`, the concentration at half-maximal activity (AC50) is 20 µM (active) and 8.68 µM (active).
On the same count and under the same terms, with `CCOP(=S)(Oc1cnc(C(C)(C)C)nc1)OC(C)C` (stereo unspecified) the figure was 29.4 µM (active).
On to `CCOP(=O)(NC(C)C)Oc1ccc(SC)c(C)c1` (stereo unspecified), for which the result was inactive.
As to `COP(=O)(OC)C(O)C(Cl)(Cl)Cl` (stereo unspecified), the AC50 was 2.15 µM (active).
With `FC(F)C(F)(F)OCC(Cn1cncn1)c1ccc(Cl)cc1Cl` (stereo unspecified), the compound was called inactive.
Still for that read-out and setting: with `CC(=NC#N)N(C)Cc1ccc(Cl)nc1` the entry was “inactive”.
Same read-out and setting: with `CNC(=O)ON=C(SC)C(=O)N(C)C` the entry was “inactive”.
The same measure, in the same setting: with `CN1COCN(Cc2cnc(Cl)s2)C1=N[N+](=O)[O-]` the entry was “inactive”; with `CN(C)NC(=O)CCC(=O)O`, “inactive”.
`CC(COc1ccc(Oc2ccccc2)cc1)Oc1ccccn1` (stereo unspecified): the AC50 is 10.2 µM (active).
Still for that read-out and setting: with `CCCOCC(=Nc1ccc(Cl)cc1C(F)(F)F)n1ccnc1` the figure was 2.02 µM (active).
For `Cc1ccn2nc(S(=O)(=O)Nc3c(F)cccc3F)nc2n1`, the compound was called inactive.
On the same count and under the same terms, with `CCOP(=S)(OCC)SCCSCC` the entry was “inactive”; with `O=C(O)c1cc(Oc2ccc(C(F)(F)F)cc2Cl)ccc1[N+](=O)[O-]`, “inactive”.
On the same count and under the same terms, with `C=C(C)[C@H]1Cc2c(ccc3c2O[C@@H]2COc4cc(OC)c(OC)cc4[C@@H]2C3=O)O1` the entry was “inactive”.
On the same count and under the same terms, with `CN(C)[C@@H]1C(=O)C(C(N)=O)=C(O)[C@@]2(O)C(=O)C3=C(O)c4c(O)cccc4[C@@](C)(O)[C@H]3[C@H](O)[C@@H]12` the entry was “inactive”.
In the case of `C[N+]1(C)CCCCC1`, the compound was classed as inactive.
Take `CC(C)[C@H](C(=O)O[C@H](C#N)c1cccc(Oc2ccccc2)c1)c1ccc(Cl)cc1`: the outcome was inactive.
In the case of `CCOP(=S)(OCC)Oc1ccc2c(C)c(Cl)c(=O)oc2c1`, the AC50 is 3.98 µM (active).

Values taken from PubChem BioAssay (EPA / NIEHS).
